# Source: PubChem BioAssay
# In the library only some 2.4% were active in any assay of this set; here they are far more common.
# Pol eta inh-1 = DNA polymerase eta (human) inhibition; Q9Y253; Potency, µM (top dose mostly 114 µM), without a hit: at the highest dose activity change, negative = inhibition, hits mostly inhibitors; 390,000 tested, 1.2% active; AID 588591; recombinant Pol eta, fluorescent DNA replication assay; also: potency is read from the fitted curve at half-maximal effect; % is scaled to controls: 0 for no effect and ±100 for the full control effect
#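 Pol eta at 10 nM preincubated with compounds 15 min at room temperature; reaction started with fluorescent substrate (50 nM final) and read kinetically at 0 and 10 min.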
# POLI inh = DNA polymerase iota (human) inhibition. Q9UNA4. Pol iota fluorescent replication assay, 10 min. Potency, µM (series often up to 115 µM), inactives show at the top dose activity, negative = inhibition, most hits filed as inhibitors. 390,000 tested, 1% active; also: potency is read from the fitted curve at half-maximal effect
#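 Pol iota at 10 nM preincubated 15 min with compounds at room temperature; reaction started with fluorescent substrate, 50 nM final. Fluorescence read kinetically at 0 and 10 min; buffer-only wells as negative control.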
# FEN1 inhibitor = inhibitors of human flap endonuclease 1; P39748; Recombinant FEN1 flap cleavage, fluorescence, 15 min; Potency, µM (highest dose often 114 µM), for the others: top-dose activity change, negative = inhibition, most hits filed as inhibitors; 390,000 tested, 0.35% active; AID 588795; also: potency is read from the fitted curve at half-maximal effect; % is scaled to controls: 0 for no effect and ±100 for the full control effect; nearly all actives have a fitted effect of over 65% in size
#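 In this screen, 50 nM flap DNA substrate was added to 10 nM FEN1 pretreated with compound for 15 min at room temperature; cleavage was followed with reads at 0 and 15 min, and Hill fitting gave concentration–response parameters.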
# TDP1 block = blocks human tyrosyl-DNA phosphodiesterase 1 | Q9NUW8 | recombinant TDP1, AlphaScreen DNA substrate cleavage | Potency, µM (doses to about 130 µM), for inactives: top-dose activity change, negative = inhibition, actives largely listed as inhibitors | 350,000 tested, 0.28% active | AID 485290; also: potency is read from the fitted curve at half-maximal effect; % is scaled to controls: 0 for no effect and ±100 for the full control effect; nearly all actives have a fitted effect of over 40% in size
# Target sequence (Q9NUW8 whole entry, looked up): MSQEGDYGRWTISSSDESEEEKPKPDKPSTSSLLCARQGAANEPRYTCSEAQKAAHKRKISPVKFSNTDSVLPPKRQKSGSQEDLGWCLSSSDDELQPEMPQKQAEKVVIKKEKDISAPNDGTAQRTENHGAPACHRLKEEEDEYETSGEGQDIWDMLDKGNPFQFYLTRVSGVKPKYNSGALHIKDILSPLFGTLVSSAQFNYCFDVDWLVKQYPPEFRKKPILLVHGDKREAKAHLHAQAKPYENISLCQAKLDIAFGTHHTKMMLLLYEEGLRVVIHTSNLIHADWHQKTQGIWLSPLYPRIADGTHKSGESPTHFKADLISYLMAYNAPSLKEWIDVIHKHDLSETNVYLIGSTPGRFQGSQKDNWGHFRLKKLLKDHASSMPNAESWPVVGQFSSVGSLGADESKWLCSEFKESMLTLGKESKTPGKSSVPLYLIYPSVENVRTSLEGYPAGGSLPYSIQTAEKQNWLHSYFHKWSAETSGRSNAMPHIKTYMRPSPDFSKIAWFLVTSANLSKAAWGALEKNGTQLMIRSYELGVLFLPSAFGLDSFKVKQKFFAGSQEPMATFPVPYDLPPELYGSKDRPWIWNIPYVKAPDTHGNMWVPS
#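 Steps: enzyme plus compound, 15 min RT; add biotin/phosphotyrosine-FITC oligonucleotide (15 nM final), react 5 min; add donor/acceptor beads (10 ug/ml final), 10 min; read AlphaScreen. Tdp1 at 1 nM final.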
# POLB inh = blocks human DNA polymerase beta activity; P06746; Pol beta primer extension/strand displacement, fluorescence kinetic; Potency, µM (titrated, usually from 114 µM), without a hit: at the highest dose activity change, negative = inhibition, most hits filed as inhibitors; 340,000 tested, 1.3% active; AID 485314; also: potency is read from the fitted curve at half-maximal effect; % is scaled to controls: 0 for no effect and ±100 for the full control effect
#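 Human Pol beta at 10 nM; strand-displacement substrate 50 nM final. Compound exposure 15 min at room temperature before start, reaction 10 min at room temperature.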
# Pol kappa inh-1 = DNA polymerase kappa (human) inhibition; 400,000 tested, 0.53% active; Q9UBT6; purified Pol kappa, fluorescent DNA synthesis assay, 10 min; Potency, µM (highest dose often 107 µM), without a hit: at the top dose activity, negative = inhibition, actives largely listed as inhibitors; also: potency is read from the fitted curve at half-maximal effect; % is scaled to controls: 0 for no effect and ±100 for the full control effect
#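 First, compounds were pin-transferred onto 10 nM Pol kappa. After 15 min at room temperature, substrate was added to 50 nM final. Fluorescence was then measured kinetically at 0 and 10 min.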
# GALK confirm = galactokinase (human) inhibition, confirmation | shares compounds with Pol eta inh-1 | purified GALK, Kinase-Glo ATP depletion luminescence | Potency, µM (top dose mostly 115 µM), without a hit: at the top dose activity, negative = inhibition, usual class: inhibitors | 150 tested, 70% active | AID 2015
# GALK redox cs = counter-screen for GALK inhibitors: redox cycling H2O2 generation. Phenol red-HRP H2O2 redox cycling, absorbance 600 nm. 150 tested, 40% active. Potency, µM (series often up to 115 µM), inactives show top-dose activity change, negative = H2O2 signal, hits mostly inhibitors. AID 2035. shares compounds with Pol eta inh-1
# HEK293 tox = counter-screen for GALK inhibitors: HEK293 cell cytotoxicity | shares compounds with Pol eta inh-1 | 170 tested, 10% active | HEK-293 viability, ATP luminescence (CellTiter-Glo), 24/48 h | Potency, µM (titrated, usually from 46.1 µM), for inactives: at the highest dose activity change, negative = cytotoxicity, most hits filed as inhibitors | AID 2547; also: potency is read from the fitted curve at half-maximal effect; % is scaled to controls: 0 for no effect and ±100 for the full control effect
# Pol kappa inh-2 = confirmation of human DNA polymerase kappa inhibitors | 920 tested, 76% active | AID 720501 | purified Pol-kappa, fluorescent strand-displacement substrate | Potency, µM, most hits filed as inhibitors | shares compounds with Pol eta inh-1; also: potency is read from the fitted curve at half-maximal effect
# Pol eta inh-2 = confirmation of human DNA polymerase eta inhibitors | Pol eta primer extension, TAMRA/BHQ fluorescence, 10 min | 2,600 tested, 64% active | shares compounds with Pol eta inh-1 | Potency, µM, hits mostly inhibitors | AID 720502; also: potency is read from the fitted curve at half-maximal effect
# Active calls of the source: *; ? = inconclusive; . = not tested or not shown; [ ] = remark or other dose. Calls follow the shape of the dose curve; as a rule, active = well fitted curve in the direction sought with a large enough effect; inconclusive = small, poorly fitted or top-dose-only effect, or another doubt; inactive = no such curve, though single readings can be large; an effect the other way counts as inactive or inconclusive.
SMILES,Pol eta inh-1,POLI inh,FEN1 inhibitor,TDP1 block,POLB inh,Pol kappa inh-1,Pol eta inh-2,others
Cc1nnc(SCC2=C(C(=O)O)N3C(=O)C(NC(=O)Cn4nc(C(F)F)c(Cl)c4C)C3SC2)s1 (stereo not given),20µM*,-62%,11%,?,25µM*,50µM*,76*,
O=C(O)CC/C(=C\c1ccc(N2CCOCC2)c([N+](=O)[O-])c1)c1nc2ccccc2s1,-9%,6%,-14%,3%,25%,-7%,.,
COc1cc(/C=C2\SC(=O)NC2=O)ccc1Oc1ccc([N+](=O)[O-])cc1[N+](=O)[O-],50µM*,?,?,-1%,89µM*,?,?,
COc1cc(/C=C2\C(C)=C(C#N)c3nc(N)c(C#N)c(C)c32)ccc1OCC(=O)O,22µM*,-25%,?,5%,2%,-35%,38*,
Cc1noc(NS(=O)(=O)c2ccc(NC(=O)CSc3nnc4c(n3)[nH]c3ccccc34)cc2)c1C,25µM*,?,-1%,-1%,?,?,24*,
O=C(O)COn1c(-c2ccccc2)nc2ccc([N+](=O)[O-])cc21,18µM*,?,-5%,25µM*,35µM*,?,?,
c1coc(-c2nc3ccccc3nc2-c2ccco2)c1,50µM*,?,-28%,.,18µM*,?,?,
COc1cc(/C=N/n2c(-c3n[nH]c4c3CCC4)n[nH]c2=S)cc(OC)c1O,-9%,42%,5%,.,8%,5%,.,
O=C(Oc1ccccc1)N1CCC2(CC1)CCN(c1cccc(-c3ccccc3)c1)CC2,.,.,.,.,.,2%[60.1 µM],.,
CCOc1ccccc1N(C)C(=O)Cn1cnc2sc(C)c(S(=O)(=O)N3CCC(C)CC3)c2c1=O,-4%,-9%,-3%,3%,16%,5%,.,
CNc1ccc(Br)cc(C(=O)/C=C/c2ccc3c(c2)OCO3)c1=O,10µM*,3.2µM*,50µM*,-10%,20µM*,35µM*,?,
COC(=O)C/C=N/N=C1/NC(=O)/C(=C/C(=O)O)S1,40µM*,14µM*,50µM*,.,40µM*,45µM*,48*,
Cc1nc(C#N)nc(Oc2ccccc2)c1Cl,.,11%,11%,.,.,6%,.,
COC(=O)CC1Oc2ccc(F)cc2-n2cc(-c3ccc(Cl)cc3)nc21 (stereo not given),-19%,8%,-4%,6%,3%,-5%,.,
COc1ccc(/C=C/C(=O)O)cc1S(=O)(=O)N1CCCc2ccccc21,45µM*,0%,-1%,1%,?,-40%,60*,
COCc1cc(C)n(CC(=O)N/N=C/c2ccc(-c3ccc(Cl)c(C(=O)O)c3)o2)c(=O)c1C#N,10µM*,22µM*,5%,.,20µM*,?,43*,
CC(C)CCOc1ccc(CC(=O)NO)cc1,.,0%,3%,.,.,8%,.,
